# Screening results: PubChem, National Center for Advancing Translational Sciences (NCATS)
# DT40 TDP1 CPT: DT40-hTDP1 cell growth loss with CPT; actives 12% (n = 420,000); AID 686979; chicken DT40 Tdp1-/-;hTDP1 cells + 20 nM CPT, ATP luminescence, 48 h; Potency, µM (series often up to 46.2 µM), without a hit: at the highest dose activity change, negative = growth inhibition, actives largely listed as inhibitors; note: potency is the fitted concentration of half-maximal effect; nearly all actives have a fitted effect of over 55% in size
#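 Chicken DT40 Tdp1-/- cells stably complemented with human TDP1 were seeded at 400 cells/well in medium containing 20 nM camptothecin, exposed to pin-transferred compounds, and grown at 37 °C for at least 48 hr. Viability was read as ATP luminescence.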
# IL-1B inflam inh: blocks inflammasome-driven IL-1 beta release | THP-1 LPS/ATP IL-1B secretion, AlphaLISA, 16 h; active compounds read low | activity change, % at 57.5 µM | actives 4.7% (n = 360,000) | AID 743279; in the data active = activity change below about -50%; inconclusive = mostly about -30% to -49%
#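 THP-1 cells pretreated 1 hr with compounds (up to 57.5 uM final), then stimulated with LPS (250 ng/mL final) plus ATP (1.25 mM final); secreted IL-1B measured by AlphaLISA after 16 hr, decreased signal indicating inhibition.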
# TDP1 inh: inhibitors of human tyrosyl-DNA phosphodiesterase TDP1; Q9NUW8; Potency, µM (doses to about 130 µM), for inactives: at the top dose activity change, negative = inhibition, most hits filed as inhibitors; recombinant TDP1, AlphaScreen DNA substrate cleavage; AID 485290; actives 0.28% (n = 350,000); note: potency is the fitted concentration of half-maximal effect; nearly all actives have a fitted effect of over 40% in size
# Target sequence (Q9NUW8 whole entry, looked up): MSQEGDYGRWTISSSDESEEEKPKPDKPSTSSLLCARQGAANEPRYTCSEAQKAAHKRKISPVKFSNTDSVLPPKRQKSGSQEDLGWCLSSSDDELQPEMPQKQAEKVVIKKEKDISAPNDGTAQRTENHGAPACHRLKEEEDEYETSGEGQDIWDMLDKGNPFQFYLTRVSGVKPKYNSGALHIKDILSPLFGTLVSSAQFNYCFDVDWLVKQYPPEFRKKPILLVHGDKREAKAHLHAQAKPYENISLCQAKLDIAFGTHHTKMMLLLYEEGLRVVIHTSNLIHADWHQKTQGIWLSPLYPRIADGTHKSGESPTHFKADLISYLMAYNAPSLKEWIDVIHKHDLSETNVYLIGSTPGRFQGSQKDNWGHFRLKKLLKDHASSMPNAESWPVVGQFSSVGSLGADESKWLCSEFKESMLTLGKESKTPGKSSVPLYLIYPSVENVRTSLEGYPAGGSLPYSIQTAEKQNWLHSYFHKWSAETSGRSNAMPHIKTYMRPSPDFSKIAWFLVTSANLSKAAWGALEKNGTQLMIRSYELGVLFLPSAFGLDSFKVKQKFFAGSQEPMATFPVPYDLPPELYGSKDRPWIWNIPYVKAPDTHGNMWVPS
#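 Here, a 5' biotin and 3' phosphotyrosine-FITC DNA oligonucleotide reports Tdp1 activity: intact substrate bridges AlphaScreen beads, while cleavage leaves a 3' phosphate and drops signal. All incubations at room temperature.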
# ELG1 repair inh: blocks ELG1-dependent DNA repair in HEK293T cells; HEK293T ELG1-luciferase reporter, luminescence, 16 h; DNA damage induced by 5-fluorouridine; AID 504467; Potency, µM (titrated, usually from 46.1 µM), inactives show at the top dose activity change, negative = inhibition, hits mostly inhibitors; actives 2.3% (n = 330,000); note: potency is the fitted concentration of half-maximal effect; nearly all actives have a fitted effect of over 55% in size
#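 Overnight (16 hr) co-exposure of 2,000 cells/well to 5-fluorouridine and compound at 37 °C preceded detection. Luciferase was quantified via ONE-Glo luminescence; loss of signal denotes inhibition.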
# DT40 TDP1 no CPT: qHTS for Inhibitors of human tyrosyl-DNA phosphodiesterase 1 (TDP1): qHTS in cells in absence of CPT; DT40 Tdp1-/- hTDP1 cells, no CPT, ATP luminescence, 48 h; Potency, µM (doses to about 46.2 µM), inactives show at the highest dose activity change, negative = growth inhibition, most hits filed as inhibitors; actives 15% (n = 420,000); note: potency is the fitted concentration of half-maximal effect; nearly all actives have a fitted effect of over 55% in size
#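 Seeded 400 DT40-hTDP1 cells/well (vehicle DMSO, no 20 nM CPT); pinned compounds; ≥48 hr at 37 °C; CellTiter-Glo luminescence as viability measure.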
# Giardia kill: kills Giardia lamblia. Giardia lamblia trophozoite viability. activity change, % at 7.66 µM, hits read low. actives 0.15% (n = 340,000). AID 540267; in the data active = activity change below about -80%; inconclusive = between about -30% and that limit;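 note: parasites exposed to compound for two days anaerobically before the ATP read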
#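 Compounds were tested on trophozoites seeded at 100 cells/well and held 48 hrs at 37 deg C anaerobically. An ATP-based luminescent kit measured the remaining live cells.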
# The depositor's hits bear a star; ? = inconclusive; · = no result given; [ ] = another dose, or the depositor's remark. Compounds with a hit are over-represented: about 19% of the library has one in this group of screens. Unless noted, calls come from the whole dose curve; as a rule, active = well fitted curve in the direction sought with a large enough effect; inconclusive = small, poorly fitted or top-dose-only effect, or another doubt; inactive = no such curve, though single readings can be large; an effect the other way counts as inactive or inconclusive. % is set by controls: 0 for no effect and ±100 for the full control effect.
SMILES,DT40 TDP1 CPT,IL-1B inflam inh,TDP1 inh,ELG1 repair inh,DT40 TDP1 no CPT,Giardia kill
O=C1N=C(N2CCC(Cc3ccccc3)CC2)S/C1=C/c1cn[nH]c1-c1ccccc1,?,?,5.3%,?,16.4µM*,-5.1
CCOC(=O)c1c(S(=O)(=O)N2CCCC(C(=O)NCc3cccc(OC)c3)C2)c(C)n(C)c1C (stereo not given),-28.7%,·,-1.5%,·,-29.3%,·
COc1cccc(/C=N/n2nnnc2N)c1OCC#N,11.6%,7.4,·,·,-5.2%,-1.5
O=C(Nc1ccc(F)c(F)c1)c1cc(S(=O)(=O)NC2CCCCCC2)ccc1F,20.6µM*,·,5.2%,·,20.6µM*,·
COc1ccc(C(=O)N2CCC3(CCCN(Cc4cc(C(F)(F)F)cc(C(F)(F)F)c4)C3)CC2)cc1,20.6µM*,·,·,·,?,·
C(=Nc1cnc2ccccc2c1)c1cccnc1,17.4%,·,·,·,4.8%,·
CCOC(=O)Cn1nnnc1CN(Cc1ccc(OC)cc1)Cc1cc2cc(C)cc(C)c2[nH]c1=O,23.1µM*,0.0,-7.8%,0.5%,25.9µM*,-2.6
Cc1cc(C)cc(OCCn2c(C3CC(=O)N(c4ccccc4Cl)C3)nc3ccccc32)c1 (stereo not given),?,·,·,·,20.6µM*,·
Cc1nnc(SCC(=O)Nc2ccc(N3CCN(S(C)(=O)=O)CC3)cc2)o1,-21.7%,-11.3,·,-4.8%,-15.4%,-7.2
CCC/C(C(=O)NCCO)=C1/c2ccccc2C(=O)N1c1ccccc1,1.0%,28.8,-0.5%,12.1%,?,-17.7
Cc1ccc(-n2c(=O)c3c(C)c(C(=O)N(C)C)sc3n(CC(=O)C(C)(C)C)c2=O)cc1C,-23.8%,·,6.4%,·,-15.3%,·
COc1ccc(/C=C(/C(=O)Nc2ccccc2C(=O)N2CCCC2)c2ccccc2)cc1,?,-4.7,7.8%,23.1µM*,?,7.8
CC(=O)c1cc(C)c(OC(=O)c2ccccc2)c(C)c1,?,48.0,·,·,?,25.5
CCCc1nnc(NC(=O)Cn2c(=O)oc3cc(Br)ccc32)s1,?,?,-2.2%,?,7.8%,-1.3
CCOC(=O)CNC(=O)CSc1cn(CC(=O)N2CCCCCC2)c2ccccc12,1.4%,·,2.6%,·,-8.0%,·
Cc1cccc(/C(N)=N/OC(=O)CCCc2ccccc2)c1,-18.1%,19.2,56.2µM*,26.0%,10.7%,4.5
CCc1ccc(-n2c(=O)c3ccccc3n(CC(=O)NCc3ccco3)c2=O)cc1,1.7%,11.5,-1.1%,3.5%,-15.7%,-1.0
Cc1cc(C)n(-c2nnc(SCC(=O)NC3CCCC3)c3ccccc23)n1,-27.9%,15.4,2.8%[56.1 µM],16.4µM*,-28.1%,-3.3
C/C(=N\NC(=O)COc1ccc([N+](=O)[O-])cc1)C(C)(C)C,5.8%,-5.1,5.9%,-6.9%,-9.9%,-7.6
CCC(=O)Nc1ccc2nc(SCc3ccc(C)cc3)sc2c1,-26.3%,·,2.6%,·,?,·
CN(C)CCCN(C(=O)c1ccc(Br)s1)c1nc2cc3c(cc2s1)OCCO3,29.1µM*,-93.1*,·,21.0%,?,16.0
CC(C)Cc1nnc(NC(=O)CCC(=O)N2CCN(Cc3ccccc3)CC2)s1,-18.5%,23.0,0.1%,-4.7%,6.6%,-3.4
Cc1ccc(C2(CC(=O)N3CCCC3)CCOC(C(C)C)C2)cc1 (stereo not given),?,1.4,1.8%,8.3%,?,-1.8
COc1ccc(Cl)cc1NC(=O)CN(C)C(=O)c1cc(-c2ccncc2)nc2ccccc12,23.1µM*,-24.8,6.4%,?,14.6µM*,11.0
COc1cccc(-c2cnc3c(NC=O)cc(-c4cc(C)c(O)c(C)c4)cn23)c1,3.66µM*,25.2,·,·,4.61µM*,·
SMILES,DT40 TDP1 CPT,IL-1B inflam inh,TDP1 inh,ELG1 repair inh,DT40 TDP1 no CPT,Giardia kill
O=[N+]([O-])c1cc(C(F)(F)F)cc([N+](=O)[O-])c1NCCNC(=S)Nc1ccc(Cl)c(Cl)c1,?,-80.5*,10.1%,?,20.6µM*,27.1
CCOC(=O)[C@H]1[C@H]2COc3ccc(Br)cc3[C@H]2N2C(=O)CNC(=O)[C@@]12C,-13.9%,-5.6,0.5%,-7.6%,-24.4%,-5.9
CCCCN1C(=O)c2[nH]nc(-c3ccccc3O)c2C1c1ccc(C(C)(C)C)cc1 (stereo not given),20.6µM*,·,7.4%,·,13µM*,·
Cc1ccc(NC(=O)CN2CCCC2c2cccs2)cc1S(=O)(=O)N1CCCCC1 (stereo not given),18.4µM*,-9.4,-0.7%[56.1 µM],?,23.1µM*,1.2
OCc1nc2ccccc2n1CCCc1ccccc1,16.4µM*,8.5,·,·,?,·
N=c1sccn1CC(=O)Nc1ccccc1Cc1ccccc1,?,-51.1*,2.1%,-2.5%,?,-17.4
O=C(/C=C/c1ccccc1[N+](=O)[O-])Nc1cccc(S(=O)(=O)NC2=NCCCCC2)c1,?,-16.2,4.2%,?,20.6µM*,-18.0
CC[C@H](C)[C@@H](C(=O)NCCCCCCCCCCC(=O)N1CCN(C(=O)OC(C)(C)C)CC1)n1cc(CCCCCNC(=O)OC(C)(C)C)nn1,4.61µM*,35.2,2.6%,?,5.8µM*,5.3
CC(C)(C)OC(=O)C[C@H]1C/C=C\C[C@@H](CC(=O)NCCO)C(=O)N2CCC[C@H]2COC1=O,-7.7%,69.4,0.0%,?,-2.7%,6.6
COc1ccc(S(=O)(=O)N2CCCCCC2)cc1NC(=O)CCCOc1ccccc1,-26.1%,13.0,1.6%,-7.4%,?,-3.4
O=C/C=C/c1c(-c2ccccc2)cc2oc3ccccc3cc1-2,?,-98.8*,·,-2.2%,18.4µM*,-21.6
CC(C)(C)C(=O)Nc1ccc2c(c1)OCCOCCOc1cc(NC(=O)C(C)(C)C)ccc1OCCOCCO2,-9.4%,?,0.0%,7.3µM*,-29.1%,-14.0
O=C(/C=C/c1c(F)cccc1Cl)Nc1ncccn1,0.7%,-7.7,2.4%,?,0.4%,-3.8
CCOc1ccccc1N1CCN(C(=O)CNC(=O)c2sc3ccccc3c2Cl)CC1,?,-20.8,-0.3%,?,23.1µM*,6.3
O=C(C[C@H]1C/C=C\C[C@H](NC(=O)OCC2c3ccccc3-c3ccccc32)C(=O)OC[C@@H]2CCCN2C1=O)N[C@H](CO)Cc1ccccc1,10.3µM*,21.8,-4.5%,16.4%,9.2µM*,-17.9
NC(=Nc1ccccc1)N(c1ccccc1)c1ccccc1,?,6.4,·,·,13µM*,0.1
CC(C)(O)C#Cc1ccc([C@@H]2C[C@H]3CN(c4ccccc4)C(=O)[C@]34CCCN24)s1,-23.8%,-71.6*,-2.4%,-14.8%,?,-29.6
